Source: PubChem BioAssay
Activity calls are given as the source filed them. Cut-off read from the data, not from the text of the source: active = fold change permeability below about 0.7 or above about 1.3; inactive = in between.

Assay: modulators of brain endothelial barrier permeability, primary screen, cell-based, FITC-avidin fluorescence, HTS (AID 1963498); note: test concentration not given here
Details: actives lie on both sides

Which fold change permeability does the source give for NCCCCN here?
The fold change permeability was 0.9 (inactive).

For O=c1c(-c2ccc(O)cc2)coc2cc(O)cc(O)c12, which fold change permeability is on record?
Its fold change permeability is 0.8 (inactive).

For CC(/C=C1\SC(=S)N(CC(=O)O)C1=O)=C\c1ccccc1, which fold change permeability is on record?
The fold change permeability was 1 (inactive).

With NC1=NCC2c3ccccc3Cc3ccccc3N12 (stereo not given) as the molecule, how does the fold change permeability read?
Its fold change permeability is 0.8 (inactive).

For NC[C@@H]1O[C@H](c2ccccc2)Cc2c1ccc(O)c2O, which fold change permeability is on record?
The fold change permeability was 1.3 (active).

With O=C(O)c1cc2cc(F)ccc2[nH]1 as the molecule, how does the fold change permeability read?
The fold change permeability was 1.2 (inactive).

For O=C1/C(=C/c2cccs2)CC/C1=C\c1cccs1, which fold change permeability is on record?
The fold change permeability was 1.6 (active).

For O=c1cc(-c2ccc(O)cc2)oc2cc(O)cc(O)c12, which fold change permeability is on record?
The fold change permeability was 1.2 (inactive).

For O=C(O)CSCC(=O)NC1CCSC1=O (stereo not given), which fold change permeability is on record?
Its fold change permeability is 1.7 (active).

With N#C/C(=C\c1ccc(O)c(O)c1)C(=O)c1ccc(O)c(O)c1 as the molecule, how does the fold change permeability read?
The fold change permeability was 1.8 (active).

With O=C1S/C(=C\c2ccc(OCc3ccc(B(O)O)cc3)cc2)C(=O)N1Cc1ccc(F)cc1 as the molecule, how does the fold change permeability read?
Its fold change permeability is 1.2 (inactive).

With Nc1nc2ccc(Cl)cc2c2nc(-c3ccco3)nn12 as the molecule, how does the fold change permeability read?
The fold change permeability was 1.3 (active).

With Oc1cc2c(cc1O)CN(C(=S)NCCc1ccc(Cl)cc1)CCC2 as the molecule, how does the fold change permeability read?
Its fold change permeability is 1.8 (active).

For COc1ccc2cccc(CCNC(C)=O)c2c1, which fold change permeability is on record?
Its fold change permeability is 0.8 (inactive).

With N=C(N)c1ccc(N)cc1 as the molecule, how does the fold change permeability read?
The fold change permeability was 1.1 (inactive).

With CCC1(C)CC(=O)NC1=O (stereo not given) as the molecule, how does the fold change permeability read?
Its fold change permeability is 0.7 (active).

Which fold change permeability does the source give for O=c1[nH]c(=O)n([C@H]2C[C@H](O)[C@@H](CO)O2)cc1Br here?
Its fold change permeability is 1 (inactive).

With Cc1ccc2c(c1CCC(=O)O)CC[C@@H](NS(=O)(=O)c1ccc(Cl)cc1)C2 as the molecule, how does the fold change permeability read?
Its fold change permeability is 0.8 (inactive).

For NCCS, which fold change permeability is on record?
The fold change permeability was 0.9 (inactive).

For C=C[C@@]1(C)CC(=O)[C@]2(O)[C@@]3(C)[C@@H](O)CCC(C)(C)[C@@H]3[C@H](O)[C@H](OC(C)=O)[C@@]2(C)O1, which fold change permeability is on record?
Its fold change permeability is 0.8 (inactive).

For C[C@]12CC[C@@H]3c4ccc(O)cc4C[C@@H](CCCCCCCCCS(=O)CCCC(F)(F)C(F)(F)F)[C@H]3[C@@H]1CC[C@@H]2O (stereo not given in full), which fold change permeability is on record?
Its fold change permeability is 1 (inactive).

With Cc1cccc(C2CN(C)CCc3c2cc(O)c(O)c3Cl)c1 (stereo not given) as the molecule, how does the fold change permeability read?
The fold change permeability was 0.7 (active).

Which fold change permeability does the source give for CNCCC(Oc1ccccc1C)c1ccccc1 (stereo not given) here?
Its fold change permeability is 0.7 (active).

For Cc1c(C(C)C)c(=O)n(-c2ccc(S(=O)(=O)NCCOc3ccccc3)cc2)n1C, which fold change permeability is on record?
The fold change permeability was 1.3 (active).

For N[C@H](C(=O)O)[C@H](O)c1ccc(O)c(O)c1, which fold change permeability is on record?
Its fold change permeability is 0.9 (inactive).

With CCOC(=O)C(C)(C)Oc1ccc(Cl)cc1 as the molecule, how does the fold change permeability read?
The fold change permeability was 0.9 (inactive).

Which fold change permeability does the source give for CCc1cccc(N(C)C(N)=Nc2cccc3ccccc23)c1 here?
The fold change permeability was 1.1 (inactive).

With N[C@@H](Cc1ccc(F)cc1)C(=O)O as the molecule, how does the fold change permeability read?
Its fold change permeability is 0.8 (inactive).

With O=P(O)(O)C(Cl)(Cl)P(=O)(O)O as the molecule, how does the fold change permeability read?
The fold change permeability was 1.1 (inactive).

With O=c1ccc2ccc(O)c(O)c2o1 as the molecule, how does the fold change permeability read?
The fold change permeability was 1.2 (inactive).

For O=c1c(O)c(-c2cc(O)c(O)c(O)c2)oc2cc(O)cc(O)c12, which fold change permeability is on record?
Its fold change permeability is 0.7 (active).

For CCN(CC)S(=O)(=O)Nc1cccc(-c2ccc3c(NC(=O)C4CC4)n[nH]c3c2)c1, which fold change permeability is on record?
Its fold change permeability is 1.6 (active).

Which fold change permeability does the source give for CNC(=O)Nc1cc(Oc2cncc(OC)c2)c(C2CCCOC2)cn1 (stereo not given) here?
The fold change permeability was 1.1 (inactive).

With C[C@H](CSC(=O)c1ccccc1)C(=O)N1C[C@@H](Sc2ccccc2)C[C@H]1C(=O)O as the molecule, how does the fold change permeability read?
Its fold change permeability is 1 (inactive).

For CC(=O)NCCc1c[nH]c2ccc(O)cc12, which fold change permeability is on record?
Its fold change permeability is 1.1 (inactive).

Which fold change permeability does the source give for Cc1ncc(-c2c[nH]c3ccccc23)o1 here?
Its fold change permeability is 1.2 (inactive).

With CC(C)Cn1c(=O)n(C)c(=O)c2[nH]cnc21 as the molecule, how does the fold change permeability read?
The fold change permeability was 0.7 (active).

With CNCC(O)c1ccc(O)c(O)c1 (stereo not given) as the molecule, how does the fold change permeability read?
Its fold change permeability is 0.8 (inactive).

With NC(N)=NC(N)=Nc1cccc(Cl)c1 as the molecule, how does the fold change permeability read?
The fold change permeability was 1.2 (inactive).

Which fold change permeability does the source give for CS(=O)(=O)Nc1ccc([N+](=O)[O-])cc1Oc1ccccc1 here?
The fold change permeability was 0.8 (inactive).
